Reference: the supplement of paper PMC10981050
“And” between values parts separate entries of the source, which are not always exact repeats. Equal entries are not always repeated. Structures can show the parent of a compound that is named as a salt.

Experiments:
Assay in all cases: cell viability relative to vehicle control; higher = less cytotoxic
Details in all cases: 10 µM
K562 = tested on: K562
Outline: (§1)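 Screening covered the Selleck bioactive, kinase and epigenetic probe libraries, less identity-inconsistent compounds, on CRISPR-edited mutant clones and isogenic wild-type clones of four leukaemia lines. Cells, at 2000 per well in 50 µL medium, received a single 10 µM acoustically dispensed dose. After 48 h the supernatant was removed and CellTiter-Glo luminescence was read. Viability was analysed in Genedata Screener as percent of the on-plate vehicle control.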

MARIMO = tested on: MARIMO
Outline: as §1

MOLM14 = tested on: MOLM14
Outline: as §1

OCI-AML2 = tested on: OCI-AML2
Outline: as §1

SMILES	cell viability (K562; SRSF2 genotype: SRSF2 P95H/wt)	cell viability (K562; SRSF2 genotype: SRSF2 wt/wt) [%]	cell viability (MARIMO; SRSF2 genotype: SRSF2 P95H/wt) [%]	cell viability (MARIMO; SRSF2 genotype: SRSF2 wt/wt) [%]	cell viability (MOLM14; SRSF2 genotype: SRSF2 P95H/wt) [%]	cell viability (MOLM14; SRSF2 genotype: SRSF2 wt/wt) [%]	cell viability (OCI-AML2; SRSF2 genotype: P95H/wt) [%]	cell viability (OCI-AML2; SRSF2 genotype: wt/wt) [%]
Nc1ccc(-c2cccc(C(=O)Nc3cnc4nc(N5CCOCC5)oc4c3)n2)cn1	96.8% and 100%	91.5	98.3	91.6	86	87.5	103	93.7
Nc1ccc(S(=O)(=O)Nc2cncc(Cl)n2)cc1 [Sulfalozine sodium]	101% and 97.3%	104	103	111	92.7	102	107	88.8
CC#CC(=O)N1CCC[C@H]1c1nc(-c2ccc(C(=O)Nc3ccccn3)cc2)c2c(N)nccn12 [Acalabrutinib (ACP-196)]	93.2% and 96.6%	94.1	101	113	95.4	100	90.2	96.9
CCCC(=O)O[C@]1(C(=O)COC(C)=O)CC[C@H]2[C@@H]3C[C@H](F)C4=CC(=O)C=C[C@]4(C)[C@@]3(F)[C@@H](O)C[C@@]21C [Difluprednate]	96.9% and 99%	99.4	102	100	91.2	92.1	109	107
O=c1[nH]c(=O)n(C2CC(O)C(CO)O2)cc1I (configuration not stated) [Idoxuridin]	86.7% and 92.3%	77	102	98.3	80.5	88.1	83.3	84.3
CNC(=O)c1ccc(C)c(-n2c(C)cc(OCc3ccc(F)cc3F)c(Br)c2=O)c1	74% and 77.8%	82.4	65.6	58.4	69.8	78.8	72.8	72.2
Nc1ccc(C(=O)NCC(=O)O)cc1 [4-Aminohippuric Acid]	97.6% and 98.4%	98.2	92.9	102	95.7	97.4	92.8	103
COc1cc(C(C)=O)ccc1O [Apocynin (Acetovanillone)]	103% and 104%	105	91.6	110	104	103	93	93.7
CC1OC(OC2C(OC3CCC4(C)C(CCC5(C)C4CC=C4C6CC(C)(C)CCC6(C(=O)OC6OC(COC7OC(CO)C(O)C(O)C7O)C(O)C(O)C6O)CCC45C)C3(C)CO)OCC(O)C2O)C(O)C(OC2OC(CO)C(O)C(O)C2O)C1O (configuration not stated) [Macranthoidin A]	99.3% and 97.9%	100	100	102	102	96.6	98	105
Cc1ccc(C(=O)N(CCCN)[C@@H](c2nc3cc(Cl)ccc3c(=O)n2Cc2ccccc2)C(C)C)cc1	0.81% and 1.13%	0.6	0.37	0.68	0.2	0.34	0.16	0.25
CC/C=C(\C(=O)N[C@@H]1C(=O)N2C(C(=O)OCOC(=O)C(C)(C)C)=C(COC(N)=O)CS[C@H]12)c1csc(N)n1 [Cefcapene Pivoxil Hydrochloride]	101% and 102%	109	93.2	103	97.3	105	114	106
Cc1cc([N+](=O)[O-])ccc1NS(=O)(=O)c1cc(Cl)ccc1Cl	79.9% and 88%	86.3	96.4	92.9	92.3	90.9	93.1	97.1
NCc1c[nH]c(=S)n1[C@H]1CCc2c(F)cc(F)cc2C1 [Nepicastat hydrochloride]	100% and 97.2%	96.6	92.2	97.4	88.4	101	101	103
Cc1nc(Nc2ncc(C(=O)Nc3c(C)cccc3Cl)s2)cc(N2CCN(CCO)CC2)n1 [Dasatinib Monohydrate]	23.6% and 40.6%	28.3	67.5	70.5	38.8	39	33.3	43.3
C=C1CCC[C@]2(C)C=C3OC(=O)C(C)=C3C[C@@H]12 [Atractylenolide I]	102% and 110%	106	97.2	102	103	103	116	91.6
COc1cc2c(cc1OC)[C@@H](Cc1ccc(O)c(Oc3cc4c(cc3OC)CCN(C)[C@@H]4Cc3ccc(O)cc3)c1)N(C)CC2 [Liensinine]	86.6% and 83%	78.5	63.3	74.6	69.1	83.3	63.2	59.9
O=C([O-])c1ccccc1.[Na+] [Sodium benzoate]	86.9% and 85.9%	86.1	83.9	90.9	93	89.5	86	97.5
CN(CCOc1ccc(CC2SC(=O)NC2=O)cc1)c1ccccn1 (configuration not stated) [Rosiglitazone (Avandia)]	101% and 90.7%	85	89.6	101	90	96.6	94	101
Nc1c(CC(=O)O)cccc1C(=O)c1ccc(Br)cc1 [Bromfenac Sodium]	106% and 105%	97.3	105	98.3	102	102	107	104
CC(C)[C@H](NC(=O)[C@H](CC(=O)O)NC(=O)[C@H](CCCCN)NC(=O)[C@@H](N)CCCN=C(N)N)C(=O)N[C@@H](Cc1ccc(O)cc1)C(=O)O [Thymopentin]	92.2% and 89.2%	87	86.4	94.6	95.8	91.6	77.9	89.5

SMILES	cell viability (K562; SRSF2 genotype: SRSF2 P95H/wt)	cell viability (K562; SRSF2 genotype: SRSF2 wt/wt) [%]	cell viability (MARIMO; SRSF2 genotype: SRSF2 P95H/wt) [%]	cell viability (MARIMO; SRSF2 genotype: SRSF2 wt/wt) [%]	cell viability (MOLM14; SRSF2 genotype: SRSF2 P95H/wt) [%]	cell viability (MOLM14; SRSF2 genotype: SRSF2 wt/wt) [%]	cell viability (OCI-AML2; SRSF2 genotype: P95H/wt) [%]	cell viability (OCI-AML2; SRSF2 genotype: wt/wt) [%]
O=c1cc(-c2ccccc2)oc2cc(O)cc(O)c12 [Chrysin]	100% and 104%	105	93	107	81.1	93.7	86.7	75.3
COC1C(O)CC(=O)OC(C)CC=CC=CC(OC2CCC(N(C)C)C(C)O2)C(C)CC(CC=O)C1OC1OC(C)C(OC2CC(C)(O)C(O)C(C)O2)C(N(C)C)C1O (configuration not stated) [spiramycin]	93.7% and 96.3%	108	99.4	102	98	103	110	96.7
O=c1ccc2ccc(O)cc2[nH]1 [7-Hydroxycarbostyril]	95.8% and 92.9%	101	95.4	101	95	101	91.2	107
Cc1cc(C)nc(NS(=O)(=O)c2ccc(NC(=S)NC(=O)COc3ccc(Br)cc3Cl)cc2)n1	91.4% and 83.1%	85.5	82.3	90.7	83.5	91.1	88.6	84.6
COc1ccnc2[nH]cc(C(=O)C(=O)N3CCN(C(=O)c4ccccc4)C[C@H]3C)c12	93.7% and 90.7%	84.5	90	99.2	95.6	90.3	82.2	86.4
COc1cc2oc(=O)ccc2c(OC)c1C[C@@H](O)C(C)(C)O [Toddalolactone]	106% and 101%	104	102	105	112	106	102	104
CC(C(=O)O)c1ccc(-c2ccccc2)c(F)c1 (configuration not stated) [Flurbiprofen]	107% and 105%	103	106	99	104	105	108	102
COc1cc([C@@H]2c3cc4c(cc3[C@@H](O[C@@H]3O[C@@H]5CO[C@@H](c6cccs6)O[C@H]5[C@H](O)[C@H]3O)[C@H]3COC(=O)[C@H]23)OCO4)cc(OC)c1O [Teniposide (Vumon)]	8.79% and 17.8%	6.27	3.97	2.15	0.52	0.37	0.66	0.72
C#C[C@]1(O)CC[C@H]2[C@@H]3CCc4cc(OC)ccc4[C@H]3CC[C@@]21C [Mestranol]	79% and 93.7%	96.3	78.5	76	90.7	99.9	74.9	82
Cc1cc(-c2ccc(/N=N/c3ccc4c(S(=O)(=O)O)cc(S(=O)(=O)O)c(N)c4c3O)c(C)c2)ccc1/N=N/c1ccc2c(S(=O)(=O)O)cc(S(=O)(=O)O)c(N)c2c1O [Evans Blue]	66.2% and 64.2%	62.8	63.8	72.2	67.4	64.7	66.2	67.6
COCC1=C(C(=O)OC(C)OC(=O)OC(C)C)N2C(=O)[C@@H](NC(=O)/C(=N\OC)c3csc(N)n3)[C@H]2SC1 (some centres not stated) [Cefpodoxime proxetil]	103% and 105%	92.6	91.9	100	90.4	95.7	90.3	94.9
Cc1cc2c(C(N)=O)cccc2n1-c1nc2c(c(NCc3ccccc3)n1)COCC2	0.8% and 0.75%	0.74	0.6	1.05	0.36	0.42	0.35	0.49
CNC(=O)CN1CCC(Oc2cc3c(Nc4cccc(Cl)c4F)ncnc3cc2OC)CC1	85.2% and 96%	91.9	93.6	100	79.5	93.1	73.8	79.5
CC/C(=C(/CC)c1ccc(O)cc1)c1ccc(O)cc1 [Diethylstilbestrol]	80.1% and 78.1%	78.8	84.5	87.1	75.1	87.8	74.8	81.4
O=C(CCN1CCN(C(=O)OCc2cc(Cl)cc(Cl)c2)CC1)c1ccc2[nH]c(=O)oc2c1	88.6% and 96.5%	94.5	87.2	106	83.1	98.8	88.2	109
CCCCC(C=O)NC(=O)C(CC(C)C)NC(=O)C(CC(C)C)NC(C)=O (configuration not stated)	1.41% and 2.62%	1.86	1.3	1.7	0.23	0.15	0.23	1.17
CC1(C)Cc2c(sc(NC(=O)c3ccn[nH]3)c2C(N)=O)C(C)(C)O1	103% and 101%	109	96.6	93.3	110	102	101	104
CCOC(=O)[C@H](CCc1ccccc1)N[C@H]1CCc2ccccc2N(CC(=O)O)C1=O [Benazepril hydrochloride]	109% and 106%	108	101	111	95.9	98.9	93.3	102
N#CC[C@H](C1CCCC1)n1cc(-c2ncnc3[nH]ccc23)cn1 [S-Ruxolitinib]	108% and 98.5%	113	101	104	75.5	89.4	83.4	77.2
